The record followed here is PubChem BioAssay (NCI).

This is part of a sample that, as a whole, favours compounds with a hit. Of some 83,000 tested, about 20% had one in any assay.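 Treatment: one concentration, 48 hours, 96-well format. Scoring: percent growth, with anything below 10 considered active.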 Values without a mark were called inactive. Active and inactive are the calls of the source.

Some test systems named below: NCI-H23 lung; NCI-H226 lung; NCI-H322M lung; HOP-62 NSCLC; NCI-H460 lung; HOP-92 NSCLC; NCI-H522 lung; A549/ATCC NSCLC; 786-0 renal; COLO 205 colon; DU-145 prostate; K-562 leukemia; MALME-3M melanoma; MDA-MB-231 breast; RXF 393 renal; SF-268 CNS; SF-295 CNS; SF-539 CNS; UACC-257 melanoma; M14 melanoma.
Test in all cases: NCI-60 one-dose screen, 48 h (100 = growth as untreated, 0 = no growth, -100 = all killed)
Common to all, as to conditions: 10 µM unless noted

As for `NC(=S)n1c(=O)n(-c2cccc(C(F)(F)F)c2)c(=O)c2cc(-c3ccc(F)cc3F)ccc21`, the growth in the experiment on NCI-H23 lung is -5.28% (active); with NCI-H226 lung it was 9.53% (active); in the experiment on NCI-H322M lung, 6.11% (active); in the experiment with HOP-62 NSCLC, 1.42% (active); with NCI-H460 lung, 6.23% (active); in the experiment with HOP-92 NSCLC, -29.9% (active). The growth was -4.04% (active) in the experiment with NCI-H522 lung; 7.29% (active) with A549/ATCC NSCLC; 11.4% in the experiment with 786-0 renal; 37.5% with COLO 205 colon; 24.5% in the experiment with DU-145 prostate; 8.79% (active) with K-562 leukemia. Also, the growth with MALME-3M melanoma was -17.5% (active); in the experiment with MDA-MB-231 breast it was -11.3% (active); with RXF 393 renal it was 0.891% (active); in the experiment on SF-268 CNS, 13.3%; with SF-295 CNS, -12% (active); with SF-539 CNS it was 17.2%. Also, the growth was -7.03% (active) with UACC-257 melanoma and 14.5% with M14 melanoma.

As to `C#Cc1nc(/C=C\CCCCCCC(=O)NO)cs1`, the growth was -63.5% (active) with NCI-H23 lung; 74.2% with NCI-H226 lung; 78.4% in the experiment on NCI-H322M lung; 79.7% in the experiment on HOP-62 NSCLC; 55.4% in the experiment with NCI-H460 lung; -75.3% (active) in the experiment with HOP-92 NSCLC. The growth was -59.8% (active) in the experiment on NCI-H522 lung; 67.6% in the experiment with A549/ATCC NSCLC; -78.5% (active) with 786-0 renal; 84.7% with COLO 205 colon; 39.2% in the experiment with DU-145 prostate; 14.7% with K-562 leukemia. In addition, the growth was -19.8% (active) in the experiment on MALME-3M melanoma; -11.8% (active) in the experiment with MDA-MB-231 breast; -4.23% (active) with RXF 393 renal; 79.4% in the experiment with SF-268 CNS; 65.3% in the experiment on SF-295 CNS; -81.3% (active) in the experiment on SF-539 CNS. Further, the growth in the experiment on UACC-257 melanoma was 38.2%; in the experiment on M14 melanoma, 61.6%.

Turning to `CC1(C)CC[C@]2(C(=O)O)CC[C@]3(C)C(=CC[C@@H]4[C@@]5(C)CC[C@H](NOCCCN)C(C)(C)[C@@H]5CC[C@]43C)[C@@H]2C1`, the growth was 91.1% in the experiment with NCI-H23 lung; 90.3% in the experiment with NCI-H226 lung; 94% in the experiment with NCI-H322M lung; 102% in the experiment on HOP-62 NSCLC; 73.3% in the experiment on NCI-H460 lung; 62.3% in the experiment on HOP-92 NSCLC. Further, the growth in the experiment with NCI-H522 lung is 97.2%; in the experiment on A549/ATCC NSCLC it was 77.9%; with 786-0 renal, 98.6%; with COLO 205 colon, 19.6%; with DU-145 prostate, 94.7%; in the experiment with K-562 leukemia, 46.4%. The growth with MALME-3M melanoma is 91.6%; in the experiment with MDA-MB-231 breast, 92.4%; in the experiment on RXF 393 renal, 68.8%; in the experiment with SF-268 CNS, 100%; in the experiment on SF-295 CNS, 101%; in the experiment with SF-539 CNS, 86.4%. The growth is 89.2% with UACC-257 melanoma and 94.7% with M14 melanoma.

For the compound `CC1(C)CC[C@]2(C(=O)NCCCCCCN(CCCN)CCCN)CC[C@]3(C)C(=CC[C@@H]4[C@@]5(C)CC[C@H](O)C(C)(C)[C@@H]5CC[C@]43C)[C@@H]2C1`, the growth in the experiment on NCI-H23 lung is 105%; in the experiment on NCI-H226 lung it was 100%; in the experiment with NCI-H322M lung it was 95.1%; in the experiment with HOP-62 NSCLC, 111%; in the experiment with NCI-H460 lung, 102%; in the experiment with HOP-92 NSCLC it was 101%. The growth in the experiment with NCI-H522 lung was 101%; in the experiment with A549/ATCC NSCLC, 93.1%; with 786-0 renal, 91.5%; with COLO 205 colon it was 102%; in the experiment with DU-145 prostate, 107%; in the experiment with K-562 leukemia it was 109%. Also, the growth was 103% in the experiment on MALME-3M melanoma; 93.7% in the experiment on MDA-MB-231 breast; 113% with RXF 393 renal; 97.2% in the experiment with SF-268 CNS; 105% in the experiment with SF-295 CNS; 102% in the experiment on SF-539 CNS. Also, the growth is 97.6% in the experiment on UACC-257 melanoma and 105% in the experiment with M14 melanoma.

For the compound `COc1ccc(/C(=N\N=C(N)N)c2ccc(Cl)cc2)cc1OC`, the growth with NCI-H23 lung is 87.2%; with NCI-H226 lung, 88.6%; in the experiment on NCI-H322M lung it was 79.6%; with HOP-62 NSCLC, 69.1%; in the experiment with NCI-H460 lung it was 78%; with HOP-92 NSCLC, -0.241% (active). Further, the growth in the experiment with NCI-H522 lung is 74.3%; with A549/ATCC NSCLC, 76.1%; in the experiment with 786-0 renal, 59.2%; with COLO 205 colon it was 80%; in the experiment with DU-145 prostate it was 90.3%; in the experiment on K-562 leukemia, 49.6%. The growth is 90% in the experiment with MALME-3M melanoma; 71% in the experiment on MDA-MB-231 breast; 54.3% in the experiment on RXF 393 renal; 59.9% with SF-268 CNS; 71.8% in the experiment with SF-295 CNS; 83% in the experiment with SF-539 CNS. Further, the growth was 90.2% in the experiment on UACC-257 melanoma and 65.5% in the experiment with M14 melanoma.

Regarding `CC(C)(C)Nc1nc2c(OCCc3ccccc3)cccn2c1-c1ccc([N+](=O)[O-])cc1`, the growth with NCI-H23 lung was 62.4%; with NCI-H226 lung, 70.5%; with NCI-H322M lung, 64.7%; in the experiment on HOP-62 NSCLC, 78.1%; in the experiment on NCI-H460 lung, 60.8%; in the experiment on HOP-92 NSCLC, 54.7%. Moreover, the growth in the experiment on NCI-H522 lung is 41.4%; in the experiment on A549/ATCC NSCLC it was 53.5%; in the experiment with 786-0 renal it was 75.1%; in the experiment with COLO 205 colon, 49%; in the experiment with DU-145 prostate, 86.2%; in the experiment with K-562 leukemia, 39.7%. Moreover, the growth in the experiment on MALME-3M melanoma was 83.6%; with MDA-MB-231 breast, 80.9%; with RXF 393 renal, 63.5%; in the experiment with SF-268 CNS it was 71.2%; with SF-295 CNS, 43.8%; in the experiment with SF-539 CNS, 76.5%. The growth in the experiment with UACC-257 melanoma is 88.7%; in the experiment with M14 melanoma, 60.5%.

For the compound `COc1ccc(C2C(C#N)=C(/N=C/c3ccc(Cl)cc3)Oc3c2sc2c(C)cccc32)cc1` (stereo not given), the growth is 26.2% in the experiment on NCI-H23 lung; 45.4% in the experiment with NCI-H226 lung; 44.2% with NCI-H322M lung; 29.8% in the experiment on HOP-62 NSCLC; 10.1% in the experiment on NCI-H460 lung; 30.5% in the experiment on HOP-92 NSCLC. The growth in the experiment on NCI-H522 lung is -40.8% (active); in the experiment on A549/ATCC NSCLC, 34.2%; in the experiment with 786-0 renal it was 39.2%; in the experiment on COLO 205 colon, -22.3% (active); in the experiment on DU-145 prostate it was 26.1%; in the experiment on K-562 leukemia, 9.73% (active). Also, the growth with MALME-3M melanoma is 50.2%; with MDA-MB-231 breast, 33.9%; with RXF 393 renal it was -5.77% (active); with SF-268 CNS it was 52.9%; with SF-295 CNS, 8.79% (active); with SF-539 CNS, 1.34% (active). The growth was 70.9% in the experiment on UACC-257 melanoma and 0.955% (active) in the experiment on M14 melanoma.

In the case of `C#C[C@]1(O)CC[C@H]2[C@@H]3CC=C4c5sc(Nc6ncccc6C)nc5CC[C@]4(C)[C@H]3CC[C@@]21C`, the growth is 9.38% (active) in the experiment on NCI-H23 lung; 23.4% in the experiment on NCI-H226 lung; 32.8% with NCI-H322M lung; 11.9% in the experiment on HOP-62 NSCLC; 0.476% (active) with NCI-H460 lung; 20.5% in the experiment on HOP-92 NSCLC. The growth with NCI-H522 lung is 25.9%; in the experiment on A549/ATCC NSCLC, 21.8%; in the experiment with 786-0 renal, -56.2% (active); in the experiment on COLO 205 colon, 34.8%; in the experiment with DU-145 prostate, 36.8%; in the experiment on K-562 leukemia, -9.62% (active). For the same compound, the growth is -19% (active) in the experiment on MALME-3M melanoma; 12.8% with MDA-MB-231 breast; -75.3% (active) with RXF 393 renal; 7.66% (active) in the experiment with SF-268 CNS; -70% (active) in the experiment with SF-295 CNS; -56.4% (active) with SF-539 CNS. The figures for the growth in the experiment with UACC-257 melanoma and in the experiment on M14 melanoma were -35.8% (active) and -55.9% (active), respectively.
